# Screens deposited in PubChem by several laboratories.
# Rows were chosen to be rich in hits. Some 2.2% of all compounds tested hit in one or more screens of this group.
# KLF5 inhibitor = suppresses KLF5 promoter-driven expression. DLD-1 KLF5 promoter-luciferase reporter, luminescence. 290,000 compounds, 0.23% hits. inhibition, % at 5 µM. AID 1700;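 active = inhibition above a per-plate limit of that plate's mean compound inhibition plus 3 SD, cut at about 60% in these data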;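 note: 0% = DMSO wells and 100% = LY294002 at 200 µM; higher means less KLF5 promoter-driven luciferase light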
# IEC-6 cytotox = counter-screen for KLF5 inhibitors: cytotoxicity in IEC-6 cells; IEC-6 cytotoxicity, luminescence viability; inhibition, % at 5 µM; 290,000 compounds, 0.78% hits; in the data active = inhibition above about 22%;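 note: 0% = plate median of test compound wells and 100% = cytotoxic reference compound wells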
# APP 5UTR inh = APP translation inhibition; SH-SY5Y APP 5'UTR-luciferase reporter, luminescence; inhibition, % at 2 µM; 190,000 compounds, 0.82% hits; AID 1285;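 active = inhibition above a set limit, derived from the sample mean plus 3 SD, cut at about 45% in these data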
# BaF3 parental = reduces parental Ba/F3 cell viability, JAK2V617F counter-screen; CellTiter-Glo ATP luminescence; AID 1486; 220,000 compounds, 1.1% hits; inhibition, % at 5.6 µM;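 active = inhibition above a per-campaign cutoff, the mean inhibition of all tested compounds plus 3 SD, cut at about 27% in these data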;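 note: 0% = DMSO wells and 100% = JAK Inhibitor I control wells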
# Ba/F3 V617F tox = reduce viability of Ba/F3 cells dependent on JAK2V617F; Ba/F3 EpoR-JAK2V617F viability, ATP luminescence; inhibition, % at 5.6 µM; 220,000 compounds, 1.1% hits;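 active = inhibition above the campaign mean plus 3 SD over all tested compounds, cut at about 24% in these data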;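 note: cytokine-independent growth of Ba/F3 cells driven by EpoR plus mutant JAK2; 0% = DMSO-treated cells and 100% = JAK inhibitor I control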
# aSyn 5UTR inh = MLPCN primary screen, SNCA 5' untranslated region | alpha-synuclein 5'UTR reporter, inhibitor activity | inhibition, % (tested at 7.5 µM) | 300,000 compounds, 0.82% hits; in the data active = inhibition above about 60%;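 note: H4 neuroglioblastoma cells stably carrying SNCA 5'UTR luciferase fusion; 0% = DMSO wells and 100% = positive control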
# * marks the source's active call; other numbers are inactive results; / = no result shown; ! = a repeat was not active.
SMILES,KLF5 inhibitor,IEC-6 cytotox,APP 5UTR inh,BaF3 parental,Ba/F3 V617F tox,aSyn 5UTR inh
Cc1ccc(S(=O)(=O)N2CCN(C(=O)CSC3CCCC3)CC2)c(C)c1,10,4,0,94*,5,23
Cc1ccc(O)c(N=NC2=C(O)CC(C)(C)CC2=O)c1,-58,-4,36,4,10,65*
O=C(N/N=C\c1cc(Br)ccc1O)c1ccc(S(=O)(=O)N2CCCCC2)cc1,-1,0,69*,0,-4,110*
COc1ccccc1C1=NN(C2=NN=C(N)Cc3ncnn32)C(O)(C(F)(F)F)C1 (configuration not stated),-17,0,4,10,4,12
COc1cc(=O)[nH]c(SC(C)C(=O)Nc2cccc3ccccc23)n1 (configuration not stated),-27,2,/,/,/,5
Cc1nnc(SCC(=O)N(Cc2ccccc2)C(C)(C)C)[nH]c1=O,-16,-1,-6,9,5,2
O=C(CCc1ccc(S(=O)(=O)NCCc2ccccc2)cc1)Nc1ccc2c(c1)OCCO2,-12,0,75*,5,0,17
COC(=O)c1ccc(OS(=O)(=O)N(C)C)cc1,-27,3,-27,36*,-2,-88
CCOC(=O)c1c(C)[nH]c(C)c1C(=O)COC(=O)/C=C/c1ccc(OC(F)F)cc1,-7,-3,-9,3,1,-9
O=C(c1ccc(Cl)cc1)c1cc([N+](=O)[O-])ccc1N1CCOCC1,-20,4,93*,74*,72*,118*
C=CC[n+]1c(/C=C2\C=Cc3cc(C)ccc3N2CC)ccc2ccccc21,7,41*,20,80*,100*,67*
O=C(NCCc1c[nH]c2ccccc12)C(F)(F)F,-14,-1,-24,-1,-5,8
O=C(Nc1ccccc1F)NC1CCCc2ccccc21 (configuration not stated),-28,0,/,-5,0,3
CCC(=O)N/C(N)=N/c1nc(C)c2cc(OC)ccc2n1,-35,3,-27,27*,23,-107
O=C(NCc1ccncc1)C(=O)NCC1OCCN1S(=O)(=O)c1ccc(F)cc1 (configuration not stated),-21,-1,/,/,/,-2
COc1ccc(Cc2nnc(SCC(=O)Nc3ccc(C)cc3C)[nH]c2=O)cc1,/,/,/,/,/,10
Clc1ccc(-c2c[n+](Cc3ccc(Br)cc3)c3n2CCCCC3)cc1,-18,0,/,69*,62*,6
c1cnc(-c2noc(CN3CCN(C4CCCC4)CC3)n2)cn1,-9,-4,-16,2,-1,21
C#CCSc1nccc(-c2nn(-c3ccc(C)cc3)ccc2=O)n1,-40,5,/,4,-1,12
O=c1c(Cl)nc2cc(Cl)ccc2n1CCNc1ncc(C(F)(F)F)cc1Cl,-33,-5,-6,8,0,110*
Cc1ccc(NC(=S)N(CCN(C)C)C(C)c2ccco2)cc1Cl (configuration not stated),-42,-3,/,30*,27*,-4
CCN1CCN(Cc2ccc(NC(=O)c3ccc(C)c(NC(=O)N4CCNC4=O)c3)cc2C(F)(F)F)CC1,-23,4,/,/,/,66*!
COc1ccc(CCNc2cc(N3CCN(C(=O)c4ccc(C)cc4)CC3)ccc2[N+](=O)[O-])cc1OC,-17,-2,-7,43*,1,2
CCC[N+]1(CC#CCC(c2ccccc2)c2ccccc2)CCCCC1,23,15,/,/,/,3
COc1ccc2nc(C)cc(SCC(=O)N/N=C/c3ccc(O)cc3O)c2c1,22,5,36,15,7,80*
SMILES,KLF5 inhibitor,IEC-6 cytotox,APP 5UTR inh,BaF3 parental,Ba/F3 V617F tox,aSyn 5UTR inh
Cc1ccc2nc(/C(C#N)=C\c3ccc(N4CCOCC4)o3)[nH]c2c1,7,0,-121,41*,-3,-231
CCCCCCCCSc1nnc(-c2ccc(OC)cc2)o1,-7,-3,5,1,0,111*
CC(C)Cn1c2c(c(O)c(C(=O)Nc3nc4ccccc4s3)c1=O)CCCC2,2,2,/,2,0,-22
COc1ccc(Nc2oc(COc3ccc(C)cc3)nc2C#N)cc1,-31,0,-2,4,4,68*
CCO/C=N/Nc1nc(C(F)(F)F)nc2c1cnn2Cc1ccccc1,-20,-11,/,/,/,11
O=C(N/N=C/c1ccco1)c1ccc(Br)o1,-52,-1,-2,96*,-5,-23
CC(C)(C)c1ccc(C(=O)N2CCCCCC2=O)cc1,47,0,57*,5,-1,91*
CCNc1nc(C)c2cc(Br)c(=O)n(CC)c2n1,13,15,17,4,-1,76*
COc1cc(/C=C/C(=O)O)cc(S(=O)(=O)NCCCC(=O)O)c1OC,-26,-3,1,2,-1,23
CC1=CC(C)(C)N(C(=O)CCl)c2cc(C)ccc21,2,-3,-13,9,3,-9
Cc1cc(/C=C2\Sc3ccccc3N2C)cc(C)[n+]1CC1CCCO1 (configuration not stated),-5,11,-4,76*,100*,/
O=C(N/N=C\c1ccc(Cl)s1)C1COc2ccccc2O1 (configuration not stated),-7,3,/,-3,1,-67
Cc1ccc(CC(CC(=O)O)C(=O)NCc2ccccc2)cc1 (configuration not stated),-19,2,/,7,-2,11
Cc1nc(NC(C)c2ccccc2)c2oc3ccccc3c2n1 (configuration not stated),-9,3,-7,35*,2,0
CCc1ccccc1N(C(C)=O)c1nc(CN=C=S)cs1,-3,5,-7,3,2,-1
NS(=O)(=O)c1ccc(CNS(=O)(=O)c2cc(C(=O)O)ccc2Cl)cc1,-20,-1,3,-1,-6,0
COCc1c(C(C)C)nc(C(C)C)c(/C=C/[C@@H](O)C[C@@H](O)CC(=O)O)c1-c1ccc(F)cc1,/,/,/,/,/,115*
Cc1nn(C)cc1CN(C)C(=O)c1cc(COc2ccc(F)cc2F)on1,-17,3,13,-1,-4,4
CC[n+]1c(C)sc2c3ccsc3ccc21,-11,-15,11,2,-4,-24
CCN(CC)S(=O)(=O)c1ccc(N/N=C(\C)c2ccc(OC)cc2O)nc1,20,-3,/,-3,1,78*
CCOC(=O)C1CCN(C(=S)Nc2cccc(C)c2C)CC1,-5,0,9,3,0,9
Oc1c(N=NC(=S)Nc2ccccc2F)c2ccccc2n1Cc1ccccc1Cl,-11,-1,17,5,3,87*
COc1cc(OC)cc(-c2nnc(NC(=O)Cc3ccc(F)cc3)o2)c1,5,-13,/,/,/,0
CCC1C/C(=C/c2ccco2)C(=O)/C(=C/c2ccco2)C1 (configuration not stated),-8,-7,-21,2,30*,/
